EBNA-1 inhibitor = blocks EBNA-1 binding to DNA. EBNA-1 DNA binding, fluorescence polarization. inhibition, % at 14.8 µM. 0.34% of 300,000 active. AID 1950; in the data active = inhibition above about 28%
PolyA inhibitor = yeast polyadenylation inhibition; AID 1875; S. cerevisiae SKY197-pL101 polyadenylation reporter, beta-gal luminescence; efflux-impaired pdr1/pdr3 knockout yeast; score 100 = 6 SD above DMSO; activity score, % at 12 µM; 0.02% of 300,000 active;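 active = lowest replicate activity score at least 50, where 100 means six control SD above control mean; inconclusive = lowest score under 50 but half or more replicates reach 50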;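 note: yeast exposed to compound for 9 h at 30 °C; higher score means more reporter readthrough which indicates perturbed polyadenylation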
NALP1 yeast inh = NALP1 inhibition | 0.61% of 280,000 active | inhibition, % at 10 µM | S. cerevisiae NALP1/ASC/caspase-1 growth, X-gal OD620, 72 h; in the data active = inhibition mostly above about 24%, no sharp cut-off; inactive = mostly below about 32%
ZTA counter = counter-screen for EBNA-1 inhibitors: inhibitors of Epstein-Barr virus ZTA. 0.15% of 320,000 active. ZTA-DNA binding, fluorescence polarization. AID 2234. inhibition, % at 11 µM; in the data active = inhibition above about 33%
NALP3 yeast inh = NALP3 inhibition in yeast | Yeast reconstituted NLRP3/ASC/caspase-1, beta-gal luminescence, 24 h | AID 2825 | 0.39% of 330,000 active | inhibition, % at 10 µM;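 active = inhibition of 50% or more; inactive = inhibition below 50%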
dFosB activator = enhances mouse delta FosB homodimer DNA binding. activation, % at 25 µM. purified delta FosB, TAMRA-CDK5 oligo fluorescence polarization; percent of positive-control signal above neutral wells. 0.99% of 340,000 active. P13346;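 active = mean activation above about 17%, with every replicate also reaching it, limit read from the data, passing the limit was not always enough; inconclusive = only one of the two conditions met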
Target sequence (P13346 whole entry, looked up): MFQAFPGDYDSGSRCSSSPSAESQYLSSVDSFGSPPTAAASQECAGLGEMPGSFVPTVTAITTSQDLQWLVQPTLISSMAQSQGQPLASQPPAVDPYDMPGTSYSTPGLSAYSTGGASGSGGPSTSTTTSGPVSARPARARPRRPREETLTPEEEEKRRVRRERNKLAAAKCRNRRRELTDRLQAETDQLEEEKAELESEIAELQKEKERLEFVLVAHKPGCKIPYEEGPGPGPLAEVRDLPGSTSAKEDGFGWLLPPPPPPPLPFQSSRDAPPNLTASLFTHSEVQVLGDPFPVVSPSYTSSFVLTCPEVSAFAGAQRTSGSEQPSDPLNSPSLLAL
NALP3 confirm = confirmation of NALP3 inhibitors in yeast; shares compounds with NALP3 yeast inh; yeast expressing human NALP3, luminescence; inhibition, % at 10 µM; 81% of 1,300 active; in the data active = inhibition above about 48%
Casp1-ASC yeast = caspase-1-ASC yeast counter-screen hit | shares compounds with NALP3 yeast inh | yeast expressing Caspase-1-ASC, luminescence counter screen | inhibition, % at 10 µM | 66% of 1,000 active | AID 488784
NALP3 retest = yeast NALP3 inhibition, confirmed on retest | yeast expressing human NALP3, luminescence read-out | inhibition, % at 10 µM | AID 488794 | shares compounds with NALP3 yeast inh | 53% of 1,000 active
Each line names hits and unclear results; the compound was inactive in the other large screens (follow-up assays come after a bar, where shown). Only some compounds are listed: those with a hit (about 2.2% of all), similar ones and a draw of the others. Cut-off read from the data, not from the text of the source, unless noted: active = inhibition above about 50%; inactive = the rest.

Cc1ccc2nc(N3C(=O)CNC3=S)sc2c1	NALP3 yeast inh 81 | NALP3 confirm 61 | Casp1-ASC yeast 87 | NALP3 retest 83
O=C1c2sc3nc4ccccc4n3c2C(=O)N1c1ccccc1Cl	NALP3 yeast inh 52 | NALP3 confirm 52 | Casp1-ASC yeast inactive | NALP3 retest inactive
N#C/C(=C\c1ccc(O)cc1)c1nc2ccccc2o1	NALP3 yeast inh 71 | NALP3 confirm 77 | Casp1-ASC yeast 85 | NALP3 retest 80
CN(C)C1=NCCN1CCCCc1ccccc1	none (no result: PolyA inhibitor, NALP1 yeast inh)
Oc1ccccc1-c1cc(-c2ccccc2)no1	NALP3 yeast inh 55 | NALP3 confirm 60 | Casp1-ASC yeast 59 | NALP3 retest 56
COc1ccc2oc(=Nc3cccc(F)c3)c(C(N)=O)cc2c1	NALP3 yeast inh 50 | NALP3 confirm 62 | Casp1-ASC yeast 63 | NALP3 retest inactive
CC1(C)CC(=O)C2=C(C1)OC1=C(C(=O)CC(C)(C)C1)C2c1ccc(O)cc1O	NALP3 yeast inh 56 | NALP3 confirm 56 | Casp1-ASC yeast 57 | NALP3 retest inactive
CC(Oc1cccc(Cl)c1)C(=O)Nc1nc(-c2ccccn2)cs1 (configuration not stated)	NALP3 yeast inh 50 (no result: NALP1 yeast inh) | NALP3 confirm 64 | Casp1-ASC yeast 74 | NALP3 retest 61
O=S(=O)(c1ccc(N2CCCC2)cc1)C(F)(F)F	NALP3 yeast inh 55.9 | NALP3 confirm 58.6 | Casp1-ASC yeast 58.8 | NALP3 retest inactive
O=C(Oc1c(Cl)cc(Cl)c2cccnc12)c1ccco1	NALP3 yeast inh 71 | NALP3 confirm 84
Cn1c(N)c(C(=O)Nc2c(Cl)cccc2Cl)sc1=S	none
COc1cccc(NC(=O)c2ccc3c(c2)OCCO3)c1	none (no result: EBNA-1 inhibitor, ZTA counter)
Cn1ncc2c(O/N=C(\N)c3ccc(C(C)(C)C)cc3)ncnc21	NALP3 yeast inh 54 (no result: NALP1 yeast inh) | NALP3 confirm 78 | Casp1-ASC yeast 82 | NALP3 retest 67
CCN(CC)c1ccc2nc3ccc(N)cc3[n+](-c3ccccc3)c2c1	NALP3 yeast inh 51 (no result: EBNA-1 inhibitor, PolyA inhibitor, NALP1 yeast inh, ZTA counter) | NALP3 confirm 51 | Casp1-ASC yeast inactive | NALP3 retest 52
Cc1cc(C)c(C#N)c(SCC(=O)Nc2ccccc2C)n1	none
CCc1csc(CCNC(=O)C2CCC(=O)N(Cc3cccc(C(F)(F)F)c3)C2)n1 (configuration not stated)	none
Cc1cccc(NC(=O)CNC(=O)CSc2nc(N)cc(N)n2)c1C	none (no result: EBNA-1 inhibitor, PolyA inhibitor, NALP1 yeast inh, ZTA counter)
Cc1nn(-c2ccccc2)c(C)c1C(=O)N1CCN(S(=O)(=O)c2ccccc2)CC1	none (no result: EBNA-1 inhibitor, PolyA inhibitor, NALP1 yeast inh)
CCCCc1nnc(NC(=O)CN2C(=O)NC3(CCCCC3)C2=O)s1	none
Cn1c(N2CCCC2)nc2c1c(=O)n(Cc1ccc(Cl)cc1)c(=O)n2C	NALP3 yeast inh 74 | NALP3 confirm inactive
O=C(NCc1ccco1)/C(=C/c1ccc(Br)cc1)NC(=O)c1ccco1	none
CC1(C)[C@@H](O)CC[C@]2(C)C3C(O)C=C4[C@H]5C[C@@](C)(CO)CC[C@]5(C)CC[C@]4(C)[C@]3(C)CC[C@@H]12 (some centres not stated)	NALP3 yeast inh 62.4 (no result: NALP1 yeast inh) | NALP3 confirm 70.0 | Casp1-ASC yeast 63.8 | NALP3 retest 50.3
Cc1ccc(NN2C(=O)C=C(c3ccc(Cl)cc3)C2=O)cc1	NALP3 yeast inh 95 | NALP3 confirm inactive
O=C(Cn1cnc2c(nnn2Cc2ccc(F)cc2)c1=O)NCc1ccccc1	none (no result: NALP1 yeast inh)
CC(=O)c1cccc(OCc2cc(C(=O)NCc3nc(C)c(C)s3)no2)c1	none
CN1C(=O)c2cccc(NC(=O)Cc3ccccc3)c2C1=O	NALP3 yeast inh 50.1 | NALP3 confirm 49.9 | Casp1-ASC yeast 60.1 | NALP3 retest inactive
COCc1ccc(CN2CCCCC2C(=O)Nc2ccc(Oc3ccccc3)nc2)o1 (configuration not stated)	none
Cc1nc(N)c(C#N)c(-c2ccccc2)c1C	none
